Growth data for 25 compounds are collected here from PubChem BioAssay (NCI).

Molecules are shown by their SMILES. Values joined by “and” are separate entries in the source; they are usually repeats but may differ in a detail not shown here. Identical values can stand only once. The panel holds about 83,000 compounds, 20% with a hit somewhere; the sample as a whole holds those more often.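 A percent growth of 40 corresponds to 60% growth inhibition; 0 means no net growth; -100 means all cells died. Active threshold: below 10.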 Active and inactive are the calls of the source.

The test has as its system HL-60(TB) leukemia. In words: NCI-60 one-dose screen, 48 h (100 = growth as untreated, 0 = no growth, -100 = all killed). As to conditions: 10 µM unless noted.
Take `Cn1cc(-c2csc(-c3cn(CCCN4CCCCC4)c4ccc(F)cc34)n2)c2cccnc21`: the growth is 56.3% (inactive). Then `CCOC(=O)c1cn2c3c(cc(F)cc3c1=O)C(CC)c1ccccc1C2` (stereo not given), with 94.9% (inactive). With `NC1=NCc2nc3ccccc3c(=O)n2C1` the figure was 90.9% (inactive); with `CN1CCN(CCOc2ccc(-c3cnc4c(-c5ccccc5F)cnn4c3)cc2)CC1`, -30.2% (active); with `O=S(=O)(Nc1ccccc1)c1ccc(C2CC3(Cl)C(Cl)=C(Cl)C2(Cl)C3(Cl)Cl)cc1` (stereo not given), 13% (inactive). Then `Clc1cc2c(c(CSc3nc4ccccc4n4cccc34)c1)OCOC2`, with 84.9% (inactive); and `COc1ccc(/C(C)=C(/c2ccc(OCCCN(C)C)cc2)c2ccc(OC(=O)Cc3ccccc3)cc2)cc1`, with 72% (inactive); and `Nc1nc(=S)c2ncn(C3OC(COP(=O)(O)O)C(O)C3O)c2[nH]1` (stereo not given), with 16.3% (inactive). Turning to `Cc1nc(N)sc1-c1ccnc(Nc2ccc(N3CCOCC3)cc2)n1`, the growth was 43.9% (inactive). Then `Cc1ccccc1N=C(c1ccccc1)C1C(=O)c2ccccc2C1=O`, with 78.5% (inactive); and `Cc1c(C(=O)O[C@H]2[C@@H]3[C@H](C)CC[C@H]3[C@]3(C)O[C@@]2(C2CCCCC2)C[C@H]3OC(=O)CO)ccc2ccccc12`, with -31.5% (active); and `CC1Cc2c(Cl)ncnc2N(C)c2ccc(F)cc21` (stereo not given), with 91.6% (inactive). With `COc1ccc2c(c1)C(=O)/C(=C/c1cccc(OCC(=O)c3ccccc3)c1)O2` the figure was -80.5% (active).

Regarding `Nc1cc(N)ncn1`, the growth was 47.3% (inactive). Then `CSc1nc2sc3c(c2c(=O)n1-c1ccc([N+](=O)[O-])cc1)CCCCC3`, with 97.7% (inactive).

In the case of `COc1ccc(/C=N/C2=C(C#N)C(c3ccccc3[N+](=O)[O-])c3ccc4ccccc4c3O2)cc1` (stereo not given), the growth was 100% (inactive). Then `COc1ccc(-c2nnc(SCC(=O)Nc3ccc(C(=O)/C=C/c4ccccc4)cc3)o2)cc1OC`, with 90% (inactive); and `CC(C)c1ccc2c(c1)CCC1C2CCCC1(C)NCc1ccccc1` (stereo not given), with 22.9% (inactive). With `O=C(O)C1(C(=O)O)CCC1.[NH2-].[NH2-].[Pt+2]` the figure was 103% (inactive) and 58.7% (inactive). Then `O=C(Cc1ccccc1[N+](=O)[O-])c1ccc2c(c1)OCO2`, with 99.7% (inactive). As for `Cn1c(-c2c(N)n(Cc3ccc(C(F)(F)F)cc3)c3nc(C#N)c(C#N)nc23)nc2ccccc21`, the growth is -54.6% (active).

Consider `CN1[C@@H]2CC[C@H]1/C(=C\c1ccccc1)C(=O)/C2=C/c1ccccc1`, for which the growth was 37% (inactive). On to `O=C(O)C1C2CCC1C(O)C2` (stereo not given), for which the growth was 94.6% (inactive) and 96% (inactive). Then `O=C(/C=C/c1c(Cl)nc2sccn12)c1nccs1`, with 81.5% (inactive); and `CCOC(=O)c1cc(-c2ccc([N+](=O)[O-])cc2)n(-c2ccc(C(=O)O)c(O)c2)c1C`, with 31% (inactive).
